Source: PubChem BioAssay (NCI)
This is part of a sample that, as a whole, favours compounds with a hit. Of some 83,000 tested, about 20% had one in any assay.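 Cell lines were cultured in 96-well plates, exposed to a single compound concentration, and assessed for percent growth 48 hours later.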 Activity calls are given as the source filed them.

Each molecule was assayed on SNB-19 CNS (assay: NCI-60 one-dose screen, 48 h (100 = growth as untreated, 0 = no growth, -100 = all killed)). Settings: 10 µM unless noted.
Method: Growth inhibition of the SNB-19 human tumor cell line is measured as a screen for anti-cancer activity. Cells are grown in 96 well plates and exposed to the test compound for 48 hours. Compounds are tested at a single concentration, which is 10^-5 M for most compounds. The reported endpoint is percent growth (GI% or GIPRCNT), where numbers from 0 - 100% represent growth inhibition, and numbers from -100% - 0 represent cell death. For example, a value of 40 represents 60% growth inhibition. A value of 0 means no net growth occurred over the course of the experiment. A value of -40 indicates 40% of cells at the beginning of the experiment died by the end of the experiment. A value of -100 means all cells are dead at the end of the experiment.
NCI-60 Human Tumor Cell Lines Screen was performed using the standard one-dose NCI protocol, which is described in more detail at https://dtp.cancer.gov/discovery_development/nci-60/default.htm.
Compounds with GIPRCNT values below 10 were considered active. Activity score was based on GIPRCNT using the following formula: […]
Score is 0 for GIPRCNT values of 100 or above, 50 for GIPRCNT values of 0, and 100 for GIPRCNT values of -100.
In the case of `N#Cc1ccc(NC(=O)c2ccc3cccnc3c2O)cc1`, the growth is reported as 23.6% (inactive). For `Cc1ccnc2nc(C(=O)OCC(=O)Nc3ccc(-c4ccccc4)cc3)nn12`, the growth was 103% (inactive). `COc1ccc(-c2nnc(COc3ccc(NS(=O)(=O)c4ccc(OC)cc4)cc3F)o2)cc1` was tested, and the growth was 84% (inactive). In the case of `C=CCn1c(C)nc2ccc(Nc3nc(Nc4ccc(F)cc4)nc4ccccc34)cc21`, the growth is reported as 96.5% (inactive). `Nc1c(C(=O)Nc2ccccc2)sc2nc3c(cc12)CCC3` was tested, and the growth was 85.1% (inactive). `COc1ccc(OC)c(-c2ccc(-c3ccccc3N)c3[nH]c4ccccc4c23)c1` was tested, and the growth was 89.1% (inactive). `COc1cc(NS(C)(=O)=O)ccc1Nc1c2ccc([N+](=O)[O-])cc2nc2c(C)cccc12` was tested, and the growth was 21.2% (inactive). `O=C(/C=C/CN1CCOCC1)Nc1cc2c(Nc3cccc(Cl)c3F)ncnc2cc1OCCOC(F)F` was tested, and the growth was 81.7% (inactive). With `COc1cc(C2C=C(C)N=C3SC=CN32)cc(OC)c1OC` (stereo not given) the growth was 107% (inactive). For `COC1=CC(c2ccc[nH]2)=N/C1=C\c1[nH]c(C)c(C(=O)CCCCC(=O)NCc2ccccc2)c1C`, the growth was 77.1% (inactive). With `CCO/C=N/NC(=O)c1ccncc1` the growth was 105% (inactive). `O=c1[nH]c(CN2CCN(c3ccccc3F)CC2)nc2sc3c(c12)CCC3` was tested, and the growth was 106% (inactive). For `CC[C@H](C)[C@H]1NC(=O)[C@@H](N[C@](C)(O)[C@@H](N)CC(C)C)[C@@H](C)OC(=O)[C@H](Cc2ccc(OC)cc2)N(C)C(=O)[C@@H]2CCCN2C(=O)[C@H](CC(C)C)NC(=O)[C@@H](C)C(=O)[C@H](C(C)C)OC(=O)C[C@@H]1O`, the growth was -12.5% (active). In the case of `O=C(CCC(=O)OC1CCCC1)OC1CCCC1`, the growth is reported as 96.6% (inactive). With `C=C1C(=O)O[C@H]2[C@H]1CC/C(COC(=O)NCc1cc(OC)c(OC)c(OC)c1)=C\CC[C@@]1(C)O[C@@H]21` the growth was 72.8% (inactive). For `COc1ncc(-c2ccc3ncnc(Nc4cccc(Cl)c4)c3c2)cc1NS(=O)(=O)CCN1CCOCC1`, the growth was 21.2% (inactive). `CN(C)c1ncc(-c2ccc(C(F)(F)F)cc2)c(NC2CCCCCC2)n1` was tested, and the growth was 71.8% (inactive). In the case of `O=C(Nc1ccc(F)c(Cl)c1)c1n[nH]c(=O)c2ccccc12`, the growth is reported as 104% (inactive). In the case of `COC(=O)c1ccc2nc(-c3cc4ccccc4n3C)n(CCCCOc3cc4c(cc3OC)C(=O)N3CCC[C@H]3C=N4)c2c1`, the growth is reported as 11.3% (inactive). `Cn1c(C(N)=O)cc2c1-c1nc(NC3CCCCC3)ncc1CCC2` was tested, and the growth was 81.9% (inactive). `c1ccc([P+](CCC[P+](c2ccccc2)(c2ccccc2)c2ccccc2)(c2ccccc2)c2ccccc2)cc1` was tested, and the growth was 64.4% (inactive). `O=S(=O)(NCCCNc1cc(-c2cn(-c3ccccc3)nc2-c2cccc(O)c2)ccn1)c1cccc(F)c1` was tested, and the growth was 81.6% (inactive). `COc1cc(/C=C/C(=O)c2ccccc2O)ccc1OCCCOc1cc2c(cc1OC)C(=O)N1CCC[C@H]1C=N2` was tested, and the growth was -1.67% (active). With `CCCOC(=O)C1(O)CCCC1` the growth was 108% (inactive). With `C#CCN1C(=O)/C(=c2\sc3n(c2=O)C2C(NN=3)N(CC)C(=O)N2CC)c2ccccc21` (stereo not given) the growth was 28% (inactive). `COc1ccc(C(=O)c2cc(OC)c(OC)c(OC)c2)cc1/C=C/C(=O)c1ccc(O)cc1` was tested, and the growth was 34.8% (inactive). In the case of `CCOC(=O)c1cc(/C(=N\O)c2cc(OC)c(OC)c(OC)c2)n2cc(C)cc(C)c12`, the growth is reported as 40.5% (inactive). In the case of `COC(=O)CCCCCCN=Cc1c(O)c(O)c(C(C)C)c2cc(C)c(-c3c(C)cc4c(C(C)C)c(O)c(O)c(C=NCCCCCCC(=O)OC)c4c3O)c(O)c12`, the growth is reported as 17.6% (inactive). With `COc1cc(Cn2c(-c3nonc3N)nc3ccccc32)ccc1C` the growth was 53.8% (inactive). In the case of `CC/C=C\C[C@H](O)C/C=C1/C(=O)C(Cl)=C[C@@H]1C/C=C\CCCC(=O)O`, the growth is reported as 74.7% (inactive). For `CCC(=O)Nc1ccccc1C#C/C=C\C#Cc1ccccc1SC`, the growth was 79.3% (inactive). `CC(=O)Nc1ccc(S(=O)(=O)N2C(=O)CCC2C(=O)Nc2ccc(Br)cc2)cc1` (stereo not given) was tested, and the growth was 46.1% (inactive). With `N#Cc1c(NC(=O)c2ccc([N+](=O)[O-])o2)[n+]([O-])c2cc(F)c(F)cc2[n+]1[O-]` the growth was 121% (inactive). With `COC(=O)CC/C(C)=N\Nc1ccc([N+](=O)[O-])cc1` the growth was 99.4% (inactive). `COc1ccc(Cn2cc(COc3cc(/C=C/C(=O)c4cc(OC)c(OC)c(OC)c4)ccc3OC)nn2)cc1` was tested, and the growth was 82.6% (inactive). With `CC1=NN2C(=NC3=C(CCC/C3=C\c3ccc(Cl)cc3)C2c2ccc(Cl)cc2)S1` (stereo not given) the growth was 84.3% (inactive). `COc1ccc(C(=O)c2cc(OC)c(OC)c(OC)c2)cc1/C=C/C(=O)c1ccc2c(c1)OCO2` was tested, and the growth was 11.8% (inactive). With `COc1cc(-c2csc(NC(=O)Nc3ccc(Cl)cc3Cl)n2)cc(OC)c1OC` the growth was 41.7% (inactive). `CC(C)C[C@H](NC(=O)[C@@H](Cc1ccccc1)n1ccc(Nc2ccccc2)cc1=O)B(O)O` was tested, and the growth was 18.1% (inactive). In the case of `COC12CC(=O)C(C(C)=O)=C(O)C1(C)c1c(O)c(C)c(O)c(C(C)=O)c1O2` (stereo not given), the growth is reported as 52.8% (inactive).
